Test results as given in PubChem BioAssay (NCATS).
Results filed as inconclusive are left out. Entries that show only a call come without a potency. Unmarked numbers belong to inactive results. Activity calls are given as the source filed them. Calls follow the shape of the dose curve; as a rule, active = well fitted cell-killing curve with a large enough effect; inconclusive = small, poorly fitted or top-dose-only effect, or effect the other way; inactive = no such curve, though single readings can be large or run the other way.

Columns and labels:
[1] = Quantitative High-Throughput drug screen in 47 multiple myeloma cell lines against the NCATS MIPE library collection: LP1_DSMZ cell viability assay (AID 1918982); also: nearly all actives have a fitted effect of over 35% in size
How it was run: (§1)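 Viability after 48 h drug exposure was measured as ATP-dependent luminescence. Cells, 500 per well, sat at 37 °C under 5% CO2; DMSO wells set 100%, media-only wells 0%.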

[2] = Quantitative High-Throughput drug screen in 47 multiple myeloma cell lines against the NCATS MIPE library collection: L363_DSMZ cell viability assay (AID 1918984); also: nearly all actives have a fitted effect of over 40% in size; also: potency is read from the fitted curve at half-maximal effect
How it was run: as §1

[3] = Quantitative High-Throughput drug screen in 47 multiple myeloma cell lines against the NCATS MIPE library collection: OCIMY7_PLB cell viability assay (AID 1918987); conditions: OCI-MY7 myeloma viability, CellTiter-Glo ATP, 48 h; viability (% of DMSO): at 45.8 µM (top of the series); also: potency is read from the fitted curve at half-maximal effect; nearly all actives have a fitted effect of over 65% in size
How it was run: as §1

[4] = Quantitative High-Throughput drug screen in 47 multiple myeloma cell lines against the NCATS MIPE library collection: OCIMY5_PLB cell viability assay (AID 1918988); also: nearly all actives have a fitted effect of over 65% in size; also: potency is read from the fitted curve at half-maximal effect
How it was run: as §1

[5] = Quantitative High-Throughput drug screen in 47 multiple myeloma cell lines against the NCATS MIPE library collection: OPM1_PLB cell viability assay (AID 1918989); also: nearly all actives have a fitted effect of over 40% in size; also: potency is read from the fitted curve at half-maximal effect
How it was run: as §1

[6] = Quantitative High-Throughput drug screen in 47 multiple myeloma cell lines against the NCATS MIPE library collection: XG6_PLB cell viability assay (AID 1919865); also: nearly all actives have a fitted effect of over 40% in size; also: potency is read from the fitted curve at half-maximal effect
How it was run: as §1

[7] = Quantitative High-Throughput drug screen in 47 multiple myeloma cell lines against the NCATS MIPE library collection: XG1_PLB cell viability assay (AID 1919866); also: nearly all actives have a fitted effect of over 35% in size; also: potency is read from the fitted curve at half-maximal effect
How it was run: as §1

[8] = Quantitative High-Throughput drug screen in 47 multiple myeloma cell lines against the NCATS MIPE library collection: VP6_DJ cell viability assay (AID 1919867); also: nearly all actives have a fitted effect of over 40% in size; also: potency is read from the fitted curve at half-maximal effect
How it was run: as §1

[9] = Quantitative High-Throughput drug screen in 47 multiple myeloma cell lines against the NCATS MIPE library collection: PCM6_Riken cell viability assay (AID 1919870); also: nearly all actives have a fitted effect of over 30% in size; also: potency is read from the fitted curve at half-maximal effect
How it was run: as §1

[10] = Quantitative High-Throughput drug screen in 47 multiple myeloma cell lines against the NCATS MIPE library collection: RPMI8226_ATCC cell viability assay (AID 1919871); also: nearly all actives have a fitted effect of over 30% in size; also: potency is read from the fitted curve at half-maximal effect
How it was run: as §1

[11] = Quantitative High-Throughput drug screen in 47 multiple myeloma cell lines against the NCATS MIPE library collection: OPM2_DSMZ cell viability assay (AID 1919872); also: nearly all actives have a fitted effect of over 30% in size; also: potency is read from the fitted curve at half-maximal effect
How it was run: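 Myeloma cell lines, 500 cells per well, exposed to MIPE 4.0 library compounds for 48 h at 37C, 5% CO2. Viability from ATP by CellTiter-Glo luminescence; normalised to DMSO (100%) and media-only (0%) wells.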

[12] = Quantitative High-Throughput drug screen in 47 multiple myeloma cell lines against the NCATS MIPE library collection: MM1R_ATCC cell viability assay (AID 1918981); also: nearly all actives have a fitted effect of over 35% in size; also: potency is read from the fitted curve at half-maximal effect
How it was run: as §1

[13] = Quantitative High-Throughput drug screen in 47 multiple myeloma cell lines against the NCATS MIPE library collection: U266_ATCC cell viability assay (AID 1919864); also: nearly all actives have a fitted effect of over 35% in size; also: potency is read from the fitted curve at half-maximal effect
How it was run: as §1

[14] = Quantitative High-Throughput drug screen in 47 multiple myeloma cell lines against the NCATS MIPE library collection: PE2_PLB cell viability assay (AID 1919869); also: nearly all actives have a fitted effect of over 35% in size; also: potency is read from the fitted curve at half-maximal effect
How it was run: as §1

[15] = Quantitative High-Throughput drug screen in 47 multiple myeloma cell lines against the NCATS MIPE library collection: KMS28PE_JCRB cell viability assay (AID 1918983); also: nearly all actives have a fitted effect of over 35% in size; also: potency is read from the fitted curve at half-maximal effect
How it was run: as §1

[16] = Quantitative High-Throughput drug screen in 47 multiple myeloma cell lines against the NCATS MIPE library collection: KMS34_JCRB cell viability assay (AID 1918985); also: nearly all actives have a fitted effect of over 40% in size; also: potency is read from the fitted curve at half-maximal effect
How it was run: as §1

[17] = Quantitative High-Throughput drug screen in 47 multiple myeloma cell lines against the NCATS MIPE library collection: SKMM1_PLB cell viability assay (AID 1919863); conditions: SKMM1 myeloma viability, CellTiter-Glo ATP, 48 h; viability: hits give low values; also: nearly all actives have a fitted effect of over 35% in size; also: potency is read from the fitted curve at half-maximal effect
How it was run: as §1

[18] = Quantitative High-Throughput drug screen in 47 multiple myeloma cell lines against the NCATS MIPE library collection: UTMC2_PLB cell viability assay (AID 1919868); conditions: CellTiter-Glo ATP luminescence, 48 h; viability (% of DMSO control): at 45.8 µM (top of the series); also: nearly all actives have a fitted effect of over 55% in size; also: potency is read from the fitted curve at half-maximal effect
How it was run: as §1

Compound | Potency [1] | Potency [2] | Potency [3] | Potency [4] | Potency [5] | Potency [6] | Potency [7] | Potency [8] | Potency [9] | Potency [10] | Potency [11] | Potency [12] | Potency [13] | Potency [14] | Potency [15] | Potency [16] | Potency [17] | Potency [18] | viability [17]
CCCCOc1ccc(C(=O)Nc2ccc(F)cc2F)cc1 | inactive | inactive | 0.105 µM (active) | inactive | inactive | inactive | inactive | 7.43 µM (active) | inactive | inactive | inactive |  |  |  |  |  |  |  | 
COC(=O)C1C2CC3c4[nH]c5cc(OC)ccc5c4CCN3CC2CC(OC(=O)c2cc(OC)c(OC)c(OC)c2)C1OC (stereo not given) |  |  | 16.6 µM (active) | 16.6 µM (active) |  |  |  |  | 16.6 µM (active) | 16.6 µM (active) | inactive | 13.2 µM (active) | 23.5 µM (active) | 14.8 µM (active) |  |  |  |  | 
CCCCCN=C(N)NN=Cc1c[nH]c2ccc(OC)cc12 |  | 2.09 µM (active) | 2.96 µM (active) | 3.72 µM (active) | 11.8 µM (active) |  | 2.35 µM (active) |  |  | 14.8 µM (active) | 10.5 µM (active) |  |  | 4.18 µM (active) | 10.5 µM (active) | 7.43 µM (active) | 0.296 µM (active) |  | 
CCc1nc(-c2cccc(C)c2)c(-c2ccnc(NC(=O)c3ccccc3)c2)s1 |  | inactive |  | 16.6 µM (active) |  | 20.9 µM (active) |  |  |  |  | 18.7 µM (active) |  |  |  |  |  | 7.43 µM (active) | 23.5 µM (active) | 
COc1ccc(Nc2nccc(NCCO)n2)cc1 |  | inactive |  |  | inactive | inactive | inactive | 1.66 µM (active) |  |  |  |  |  |  |  |  |  | inactive | 
C=C1C[C@@]2(O)O[C@@]3(C[C@H]2C(C)C)[C@H](C)CC[C@H]13 | inactive |  |  | inactive | inactive | inactive | inactive | inactive | inactive |  | inactive | inactive | inactive | inactive | inactive | inactive |  | inactive | 
OCCN1C[C@H](O)[C@@H](O)[C@H](O)[C@@H]1CO | inactive | inactive |  |  | inactive | inactive | inactive | inactive |  |  | inactive | inactive |  | inactive |  | inactive |  | inactive | 126%
CCCCCCCN(CC)CCCC(O)c1ccc(NS(C)(=O)=O)cc1 (stereo not given) |  |  |  |  |  |  | 18.7 µM (active) |  |  | inactive |  | inactive | inactive |  |  | inactive |  |  | 
O=C(O)C(=O)Nc1cccc(C2=NN=N[N]2)c1 | inactive |  |  | inactive | inactive | inactive | inactive |  | inactive | inactive | inactive |  |  | inactive | inactive | inactive |  |  | 129%
C[C@H](O)[C@@H]1C(=O)N2C(C(=O)O)=C(S[C@@H]3CN[C@H](CNS(N)(=O)=O)C3)[C@@H](C)[C@@H]12 | inactive |  |  |  |  |  | inactive | inactive | inactive |  | inactive |  | inactive |  |  | inactive |  | inactive | 105%
OC[C@@H](O)[C@@H](O)[C@H](O)[C@@H](O)CO | inactive |  |  |  | inactive | inactive | inactive | inactive | inactive | inactive | inactive |  |  | inactive |  |  |  |  | 122%
CC(=O)NC(CS)C(=O)O (stereo not given) | inactive |  |  |  |  | inactive | inactive |  | inactive |  |  |  |  | inactive |  | inactive |  |  | 
O=C(O)C[C@H](O)C[C@H](O)C=Cc1c(C2CC2)nc2ccccc2c1-c1ccc(F)cc1 |  | 5.26 µM (active) | 2.35 µM (active) | 20.9 µM (active) | 2.64 µM (active) | 18.7 µM (active) | 3.32 µM (active) | 16.6 µM (active) |  | 16.6 µM (active) |  | 5.9 µM (active) |  | 4.69 µM (active) | 14.8 µM (active) |  |  | 9.35 µM (active) | 
COc1ccc(C[C@@H](C)[C@@H](C)Cc2ccc(OC)c(OC)c2)cc1OC |  | 0.166 µM (active) | 0.296 µM (active) | 0.469 µM (active) |  | 0.264 µM (active) | 0.187 µM (active) | 0.833 µM (active) | 0.332 µM (active) | 1.18 µM (active) | 0.469 µM (active) | 1.05 µM (active) |  | 0.332 µM (active) | 0.332 µM (active) | 0.132 µM (active) | 0.372 µM (active) | 0.209 µM (active) | 
O=c1[nH]c(=O)n([C@H]2C[C@@H](O)[C@@H](CO)O2)cc1C=CBr | inactive | inactive |  |  | 0.105 µM (active) | inactive | inactive | inactive | inactive | inactive | inactive |  | inactive | inactive | inactive | inactive |  |  | 
